Laboratory results taken from PubChem BioAssay AID2205 (University of Pittsburgh Molecular Library Screening Center, 2009).
Screen size: about 200,000 compounds; about 1,600 (0.8%) were called active.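 The calls were made as follows: active = plate Z-score above 3 for both tubulin-high and condensed-nucleus cell shares, with cell loss under 80%, at 10 µM; inactive = the rest, inconclusive results apart.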 Only a selection was taken, and actives are over-represented in it overall.

experiment: microtubule stabilizers in HeLa cells, primary screen, imaging, high-content imaging (AID 2205); conditions: HeLa tubulin immunostaining HCS, 24 h, at 10 µM; % Hoechst-high responders: measured here: nuclear condensation Hoechst responders, stronger effect = higher value, share of cells brighter than vehicle mean+2SD; % tubulin-high responders: stronger effect = higher value, share of cells brighter than vehicle mean+2SD; toxicity: measured here: cytotoxicity by cell density;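 as to % tubulin-high responders: anti alpha tubulin signal scored within the nucleus-defined area of each cell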;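 as to toxicity: 0% = mean cell density of plate MIN control wells and 100% = no cells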

Row | Structure (SMILES) | % Hoechst-high responders | % tubulin-high responders | toxicity
1 | CC(=O)N1C(=O)/C(=C2\SC(=S)N(NC(=O)c3ccc(O)cc3)C2=O)c2ccccc21 | 2.97% | 2.55% (inactive) | 3.4%
2 | NS(=O)(=O)c1ccc(NC(=O)COC(=O)c2ccc(Cl)nc2)cc1 | 1.74% | 3.68% (inactive) | 9.84%
3 | CCOc1ccc2c(c1)C(c1ccc(C)cc1)=NNC(c1ccc(C)cc1)=N2 | 14.4% | 37.8% (active) | 35.7%
4 | Cc1ccc(Nc2nnc(SCc3ccccc3)s2)cc1 | 1.53% | 1.84% (inactive) | 10%
5 | O=[N+]([O-])c1ccc(C=Nc2ccc(Cl)cc2Cl)s1 | 9.57% | 11.5% (active) | 16%
6 | O=C(COC(=O)C1CCCCC1)Nc1ccc([N+](=O)[O-])cc1 | 1.85% | 1.8% (inactive) | 7.95%
7 | COc1ccc(C(=O)n2nc(-c3ccc(Cl)cc3)nc2N)cc1OC | 2.89% | 4.28% (inactive) | 4.28%
8 | Cc1ccc(/C=N/NC(=O)c2sccc2OCc2ccc(F)cc2)cc1 | 18.4% | 39.2% (active) | 68.8%
9 | O=C(COC(=O)c1cc(S(=O)(=O)N2CCCCC2)ccc1Cl)NCc1ccco1 | 2.04% | 2.32% (inactive) | 4.83%
10 | Cc1cc(NC(=O)CSc2nc(C(C)C)nc3sc4c(c23)CCC(C)C4)no1 (stereo not drawn) | 2.02% | 5.74% (inactive) | 9.29%
11 | COc1cc2c(cc1OC)CN(C(=O)c1cc(=O)c3ccccc3o1)CC2 | 50.5% | 42.7% (active) | 31.7%
12 | Nc1nonc1-n1nnc(C(=O)N/N=C/c2cc(Br)ccc2O)c1CSC1=NCCS1 | 0.673% | 9.12% (inactive) | 24.4%
13 | Cc1ccc(-c2cc(C(=O)N/N=C/C=C/c3ccco3)c3ccccc3n2)cc1C | 1.03% | 1.52% (inactive) | 10.1%
14 | NC(=O)c1ccccc1N(Cc1ccccc1)S(=O)(=O)c1ccccc1 | 0.852% | 1.16% (inactive) | 4.6%
15 | COC(=O)c1ccc(CN2CCN(CCCc3ccccc3)C(CCO)C2)cc1 (stereo not drawn) | 1.96% | 3.41% (inactive) | 10.2%
16 | CN(C)Cc1ccc(F)cc1Sc1cc(Cl)ccc1Cl | 2.47% | 4.07% (inactive) | 10%
17 | Cc1c(/C=N/N2C(=O)C3C4C=CC(C4)C3C2=O)c2ccccc2n1C (stereo not drawn) | 1.92% | 5.53% (inactive) | 6.18%
18 | COC(=O)c1cc(C(=O)N(Cc2ccccc2)c2ccccn2)cc([N+](=O)[O-])c1 | 2.13% | 3.91% (inactive) | 2.76%
19 | CCOc1cc(NS(=O)(=O)c2ccc(OC)cc2)c(OCC)cc1NC(C)=O | 0.933% | 2.92% (inactive) | 3.17%
20 | O=C1CC(=O)Nc2cc(S(=O)(=O)N3CCN(c4cccc(C(F)(F)F)c4)CC3)ccc2N1 | 10.2% | 22.1% (active) | 36.8%
21 | CCCC(=O)Nc1nc2ccc(NC(=O)c3cccnc3)cc2s1 | 19.5% | 35.9% (active) | 55.8%
22 | O=C(COC(=O)/C=C/c1nc2ccccc2s1)Nc1ccccc1Oc1ccccc1 | 2.41% | 2.82% (inactive) | 3.33%
23 | O=C(Cc1ccccc1)NC(=S)Nc1ccc(N2CCCCC2)cc1 | 2.7% | 1.21% (inactive) | 5.2%

Row | Structure (SMILES) | % Hoechst-high responders | % tubulin-high responders | toxicity
24 | Cc1cc2cc3c(cc2nc1SCC(=O)Nc1c(C)cccc1C)CCC3 | 34.5% | 47% (active) | 36.2%
25 | Cc1ccccc1C(=O)Nc1ccc(N2CCCCCC2)cc1 | 34.7% | 13.1% (active) | 28.4%
26 | CCOC(=O)c1ccccc1NS(=O)(=O)c1ccc(OC)cc1 | 15.7% | 39.6% (active) | 61.3%
27 | Nc1c(C(=O)O)cnn1-c1ccccc1 | 1.87% | 1.93% (inactive) | 3.6%
28 | CC(C)(C)NC(=O)Cn1cnc2cc([N+](=O)[O-])ccc2c1=O | 1.76% | 5.69% (inactive) | 5.93%
29 | CCOC(=O)CC(NC(=O)C1c2ccccc2Oc2ccccc21)c1ccc(C)cc1 (stereo not drawn) | 1.91% | 1.78% (inactive) | 3.3%
30 | Cn1cnnc1SCC(=O)Nc1ccc(N2CCOCC2)cc1 | 3.45% | 1.73% (inactive) | 7.15%
31 | O=C(NNC(=S)NCc1ccco1)C(c1ccccc1)c1ccccc1 | 2.12% | 1.06% (inactive) | 3.3%
32 | Cc1nnc(NC(=O)CSc2nccn2-c2cccc(C)c2C)s1 | 21% | 19.7% (active) | 64.4%
33 | COc1ccc(/C=C/CN2CCN(Cc3ccc(C)cc3)C(CCO)C2)cc1 (stereo not drawn) | 2.01% | 6.04% (inactive) | 4.33%
34 | N/C(=N\OS(=O)(=O)c1cccc([N+](=O)[O-])c1)c1ccncc1 | 2% | 1.6% (inactive) | 1.69%
35 | COc1ccc(OC)c(/C=C/C(=O)OCC(=O)Nc2ccc3c(c2)OCCO3)c1 | 20.4% | 17.6% (active) | 25.4%
36 | COc1ccccc1OCCNC(=O)c1cc([N+](=O)[O-])cc([N+](=O)[O-])c1 | 1.79% | 2.35% (inactive) | 4.5%
37 | Cc1ccc2nc(-c3ccncc3)cc(C(=O)Nc3ccc4c(c3)OCCO4)c2c1 | 4.59% | 3.49% (inactive) | 10%
38 | CCOC(=O)C1=C(C)Nc2nc3ccccc3n2C1c1cccs1 (stereo not drawn) | 2.61% | 1.67% (inactive) | 7.26%
39 | CCn1cc(CN2CCCC(CNS(=O)(=O)Cc3ccccc3)C2)cn1 (stereo not drawn) | 2.22% | 3.89% (inactive) | 8.22%
40 | Cc1ccc(-n2c(SCC(=O)N3c4ccccc4Sc4ccccc43)nnc2-c2ccncc2)cc1 | 1.48% | 4.83% (inactive) | 6.63%
41 | CCN(CC)c1ccc(S(=O)(=O)N2CCOCC2)cc1NC(=O)CSc1cccc[n+]1[O-] | 1.88% | 2.6% (inactive) | 2.07%
42 | CCC(C)(C(=O)Nc1ccccc1C)N(C(=O)CNC(C)=O)c1ccc(C)cc1 (stereo not drawn) | 3.25% | 4.21% (inactive) | 4.1%
43 | COc1ccc(C2=NN(C(=O)CCC(=O)O)C(c3cccs3)C2)cc1OC (stereo not drawn) | 0.575% | 2.36% (inactive) | 4.5%
44 | O=C(N/N=C/c1ccc(OCC2COCCO2)cc1)c1ccc(Br)cc1 (stereo not drawn) | 1.72% | 2.47% (inactive) | 8.95%
45 | CC(Sc1nnc2c(n1)C1CCC2(C)C1(C)C)C(=O)Nc1ccccc1 (stereo not drawn) | 3% | 3.52% (inactive) | 9.4%
46 | COC(=O)C1C(=O)NCC1c1ccc(C)cc1 (stereo not drawn) | 1.21% | 1.21% (inactive) | 6.65%
